We go through ten compounds from PubChem BioAssay (EPA / NIEHS).

One test deals with TTR (gene 7276). Put plainly: CCTE_GLTED_hTTR_0.125uM: CCTE's human Transthyretin (hTTR) Inhibition Assay, with 0.125uM TTR, Great Lakes Toxicology and Ecology Division (GLTED) Lab (AID 2284431).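 Also: hits lower the fluorescence signal relative to DMSO baseline.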 The essentials: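 Fluorescence (380 ex, 475 em) reported the ANSA probe remaining bound to 0.125uM human transthyretin. Chemicals were incubated with the protein for 2 hours; activity was scored as loss of signal against DMSO negative control.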

Test [1] relates to SRY-box transcription factor 17 (SOX17) Protein Expression, Deisenroth Lab, SOX17 (gene 64321). The experiment in a line: CCTE_Deisenroth_DEVTOX-GLR_legacy_Sox17: (Legacy) CCTE's DevTox GLR-Endo Assay Evaluation of SRY-box transcription factor 17 (SOX17) Protein Expression, Deisenroth Lab (AID 2284341). Conditions: actives raise or lower the signal. The essentials: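 Percent SOX17-positive cells, scored by high-content imaging as mean intensity exceeding pluripotent-control median by 5x BMAD, divided by cell count. Human RUES2-GLR endoderm differentiation, 48 h, two exposures 24 h apart, 1 nM–200 uM; DMSO-referenced bidirectional fitting.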

Test [2] concerns SRY-box transcription factor 2 (SOX2) Protein Expression, Deisenroth Lab, SOX2 (gene 6657). Put plainly: CCTE_Deisenroth_DEVTOX-GLR_legacy_Sox2: (Legacy) CCTE's DevTox GLR-Endo Assay Evaluation of SRY-box transcription factor 2 (SOX2) Protein Expression, Deisenroth Lab (AID 2284346). The method, boiled down: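 Two exposures, 24 h apart, during 48 h defined-media differentiation of seeded RUES2-GLR cells; nuclei-stained cells imaged. Sox2 positivity called at 5x BMAD above endoderm control median, DMSO median subtracted.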

Test [3] relates to SRY-box transcription factor 17 (SOX17) Protein Expression, Deisenroth Lab, SOX17 (gene 64321). Put plainly: CCTE_Deisenroth_DEVTOX-GLR_Endo_SOX17: CCTE's DevTox GLR-Endo Assay Evaluation of SRY-box transcription factor 17 (SOX17) Protein Expression, Deisenroth Lab (AID 2284413). The essentials:
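Fluorescent microscopy of a SOX17 reporter in RUES2-GLR pluripotent cells scored endoderm differentiation after 48 h and two 24-h-spaced exposures. Values are percent change in SOX17+ population against 0.2% DMSO, n=4 experimental replicates.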

For test [4], the system named is Brachyury (BRA) Protein Expression, TBXT (gene 6862). Put plainly: CCTE_Deisenroth_DEVTOX-GLR_Endo_BRA: CCTE's DevTox GLR-Endo Assay Evaluation of Brachyury (BRA) Protein Expression, Deisenroth Lab (AID 2284417). The method, boiled down:
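Endpoint is the fraction of BRA reporter-positive cells over total nuclei, corrected by subtracting the 0.2% DMSO value. Chemicals (1 nM - 200 uM, 10 points) were dosed twice during 48 h differentiation of RUES2-GLR cells, read by imaging.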

Test [5] can be described thus: CCTE_Deisenroth_DEVTOX-GLR_Endo_CellCount: Viability Assessment in CCTE's DevTox GLR-Endo Assay, Deisenroth Lab (AID 2284420). The essentials:
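Human pluripotent RUES2-GLR line; 24 h pre-seed; 48 h endoderm-directed differentiation; 2 doses, q24h; 10 conc., 1 nM - 200 uM; fix + nuclear dye; 5 fields/well imaged; readout = nuclei count, % change vs 0.2% DMSO; n=4.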

Test [6] deals with SRY-box transcription factor 17 (SOX17) Protein Expression, Deisenroth Lab, SOX17 (gene 64321). Put plainly: CCTE_Deisenroth_DEVTOX-GLR_Pluri_SOX17: CCTE's DevTox GLR-Pluri Assay Evaluation of SRY-box transcription factor 17 (SOX17) Protein Expression, Deisenroth Lab (AID 2284427; active = hit-call score of the fitted dose curve at least 0.9, where 1 is the maximum). The method, boiled down:
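Human RUES2-GLR pluripotent line; 24 h seeding, 48 h defined-media differentiation, 2 doses q24h, 10 conc 1 nM - 200 uM. Fix, nuclear stain, image 5 fields/well. Endpoint = %SOX17+ minus 0.2% DMSO; n=4.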

In test [7] the test system is SRY-box transcription factor 2 (SOX2) Protein Expression, Deisenroth Lab, SOX2 (gene 6657). Put plainly: CCTE_Deisenroth_DEVTOX-GLR_Pluri_SOX2: CCTE's DevTox GLR-Pluri Assay Evaluation of SRY-box transcription factor 2 (SOX2) Protein Expression, Deisenroth Lab (AID 2284428). The method, boiled down:
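Steps: seed RUES2-GLR cells for 24 h; start 48 h differentiation in defined media; dose test chemicals at 0 and 24 h (1 nM–200 uM); fix, stain nuclei, image; compute SOX2+ percentage against 0.2% DMSO wells.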

In test [8] the test system is Brachyury (BRA) Protein Expression, Deisenroth Lab, TBXT (gene 6862). Put plainly: CCTE_Deisenroth_DEVTOX-GLR_Pluri_BRA: CCTE's DevTox GLR-Pluri Assay Evaluation of Brachyury (BRA) Protein Expression, Deisenroth Lab (AID 2284429; active = hit-call score of the fitted dose curve at least 0.9, where 1 is the maximum). The essentials:
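Mesoderm readout after 48 h differentiation of human RUES2-GLR cells, dosed twice (24-h intervals) at 1 nM - 200 uM. BRA+ frequency from fluorescence imaging of fixed, nuclear-stained cells, DMSO-corrected.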

Test [9] in a line: CCTE_Deisenroth_DEVTOX-GLR_Pluri_CellCount: Viability Assessment in CCTE's DevTox GLR-Pluri Assay Evaluation of Total Cell Counts, Deisenroth Lab (AID 2284430). The method, boiled down: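 Cytotoxicity readout: fluorescent nuclei counts by high-content imaging, expressed as percent change relative to 0.2% DMSO. Human RUES2-GLR pluripotent line differentiated 48 h, dosed twice at 24-h intervals across 1 nM - 200 uM (10 points).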

Test [10] is described as follows: VALA_TUBIPS_Antagonist_CellCount: Viability Assessment in the VALA Sciences human iPS-derived Endothelial Tubule Formation (TUBIPS) Antagonism Assay (AID 2284335; active = hit-call score of the fitted dose curve at least 0.9, where 1 is the maximum).
Test [11] is described as follows: VALA_TUBHUV_Agonist_TubuleLength: VALA Sciences human Umbilical Vein Endothelial Tubule Formation (TUBHUV) Agonism Assay (AID 2284337; active = hit-call score of the fitted dose curve at least 0.9, where 1 is the maximum). The method, boiled down:
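Tubule length quantified by CD31 immunofluorescence imaging after fixation. HUVEC-HDF co-cultures (1:3) pre-grown 3 days with 10 ng/ml VEGF, then dosed 3 days in VEGF medium; 0.1 % DMSO vehicle baseline.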

Test [12] can be described thus: VALA_TUBIPS_Agonist_CellCount: Viability Assessment in the VALA Sciences human iPS-derived Endothelial Tubule Formation (TUBIPS) Agonism Assay (AID 2284338; active = hit-call score of the fitted dose curve at least 0.9, where 1 is the maximum).
The nature of test [13]: CCTE_Mundy_HCI_iCellGluta_NOG_NeuronCount: CCTE's Neurite Outgrowth Assay in iCellGluta cells for Neuron Count, Mundy Lab (AID 2284340; active = hit-call score of the fitted dose curve at least 0.9, where 1 is the maximum;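 also: cells fixed about 48 h after compound addition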). The method, boiled down:
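Neuron count read by automated high-content imaging of Hoechst 33342 and betaIII-tubulin/Alexa Fluor-488 labelling in human iPSC glutamatergic neurons. Activity fitted relative to DMSO.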

A short description of test [14]: CCTE_Mundy_HCI_iCellGluta_NOG_NeuriteCount: CCTE's Neurite Outgrowth Assay in iCellGluta cells for Neurite Count, Mundy Lab (AID 2284342; active = hit-call score of the fitted dose curve at least 0.9, where 1 is the maximum;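 also: chemical exposure about 48 hours starting 2 hours after plating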).
For the next test, the system named is SERPINA7 (gene 6906). The experiment in a line: CCTE_GLTED_hTBG: CCTE's human Thyroxine-binding Globulin (TBG) Inhibition Assay, Great Lakes Toxicology and Ecology Division (GLTED) Lab (AID 2284343; active = hit-call score of the fitted dose curve at least 0.9, where 1 is the maximum;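 also: active chemicals lower fluorescence versus DMSO baseline by displacing probe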). The essentials:
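Fluorescence (ex 380/em 475) reports ANSA displaced from human TBG after a 2 h incubation with test chemical, without cells. Loss of signal indicates displacement, with DMSO serving as baseline.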

The subject of test [15] is SRY-box transcription factor 2 (SOX2) Protein Expression, Deisenroth Lab, SOX2 (gene 6657). The experiment in a line: CCTE_Deisenroth_DEVTOX-GLR_Endo_SOX2: CCTE's DevTox GLR-Endo Assay Evaluation of SRY-box transcription factor 2 (SOX2) Protein Expression, Deisenroth Lab (AID 2284412; active = hit-call score of the fitted dose curve at least 0.9, where 1 is the maximum). The method, boiled down: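 Endpoint is percent SOX2-positive cells (SOX2+ count/total cells) minus 0.2% DMSO control, from high-content imaging of fixed, nuclear-stained RUES2-GLR cells. Dosing twice at 24 h intervals over 48 h differentiation, 1 nM–200 uM in 10 points.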

Results filed as inconclusive are left out. Activity calls are given as the source filed them. The calls were made as follows, unless noted: active = hit-call score of the fitted dose curve at least 0.9, where 1 is the maximum; inactive = score below 0.9.

Broadly, the AC50 is the concentration giving half of the maximal activity seen.

As to `CC(C)=CCCC(C)CCO` (stereo not drawn), the AC50 in the test with TTR (gene 7276) is 45.8 µM (active).
Turning to `NC(=O)NO`, the compound was called inactive in test [1], in test [2], in test [3], in [4], in [6] and in test [7]. In addition, the compound was classed as inactive in test [8] and in [9]. Also, in test [5], the concentration at half-maximal activity (AC50) was 61.3 µM (active).
For `O=P(OC(CCl)CCl)(OC(CCl)CCl)OC(CCl)CCl`, the outcome in [10], in [11], in [12], in test [13] and in test [14] was inactive. Further, the AC50 in the test with SERPINA7 (gene 6906) was 3.27 µM (active).
As for `Cn1c(=O)c2c(ncn2C)n(C)c1=O`, the compound was classed as inactive in test [1], in [2], in test [3], in [4], in [5] and in [7]. Besides, the call in test [9] was inactive. In addition, the AC50 in [15] was 33.8 µM (active).
Consider `O=C(NS(=O)(=O)/C=C/c1ccccc1)c1ccc(F)cc1Cl`, for which the AC50 with TTR (gene 7276) is 13 µM (active).
As for `CC[C@H](C)C(=O)O[C@H]1C[C@@H](C)C=C2C=C[C@H](C)[C@H](CC[C@@H]3C[C@@H](O)CC(=O)O3)[C@H]21`, the AC50 in [1] is 7.97 µM (active); in test [2] it was 41.7 µM (active); in test [15] it was 62.1 µM (active); in test [3] it was 6.57 µM (active); in [4], 54.2 µM (active); in [5], 2.81 µM (active). Also, the AC50 in test [6] was 100 µM (active); in [7], 14.5 µM (active); in test [8], 20.8 µM (active); in test [9] it was 9.67 µM (active).
Turning to `COc1ccc(/C=C/S(=O)(=O)NC(=O)c2ccc(C)cc2Cl)cc1`, the AC50 in the test with TTR (gene 7276) is 12.1 µM (active).
Regarding `O=C(O)c1cc(N=Nc2ccc(S(=O)(=O)Nc3ccccn3)cc2)ccc1O`, the compound was called inactive in [1], in [2], in test [3], in test [5], in [6] and in test [8]. In addition, the compound was classed as inactive in test [9]. The half-maximal activity concentration (AC50) is 15.9 µM (active) with SERPINA7 (gene 6906), 100 µM (active) in test [7] and 0.422 µM (active) with TTR (gene 7276).
Turning to `C=CCCCCCCCCC(=O)O`, the AC50 with TTR (gene 7276) was 7.39 µM (active).
Take `O=C(OC[C@H]1O[C@@H](OC(=O)c2cc(O)c(O)c(OC(=O)c3cc(O)c(O)c(O)c3)c2)[C@H](OC(=O)c2cc(O)c(O)c(OC(=O)c3cc(O)c(O)c(O)c3)c2)[C@@H](OC(=O)c2cc(O)c(O)c(OC(=O)c3cc(O)c(O)c(O)c3)c2)[C@@H]1OC(=O)c1cc(O)c(O)c(OC(=O)c2cc(O)c(O)c(O)c2)c1)c1cc(O)c(O)c(OC(=O)c2cc(O)c(O)c(O)c2)c1`: the AC50 in the test with TTR (gene 7276) is 0.252 µM (active).
